In PubChem BioAssay AID1508600 (Functional Genomics Laboratory (NCATS/FGL), 2020) one finds z-score data, which are given here for 108 sequences.

Among all 53,000 sequences or so, about 3,700 (7%) were called active.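 How the source made its calls: active means gene knockdowns whose robust z-score for IL-1 alpha signal is at least 2 or at most -2, so actives lie on both sides; inactive means the rest.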 Many of the other results were omitted from the sample, so actives are more common in it than they were.

The assay can be described thus: Components of the Cytosolic LPS Sensing Pathway: Gene Identification via Genome-wide siRNA Screen.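 Further: robust z of the log signal after scaling to non-targeting control siRNA wells of the plate.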 The note with it: RAW264.7 macrophages, IL-1a HTRF, actives lie on both sides, screened at 100 nM (by protocol), cells primed 5 h with Pam3CSK4 first. In short, it runs like this: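 Read-out: IL-1a HTRF on supernatant, divided by plate negative-control median ×100, log-transformed and converted to robust z-score. Cells were RAW264.7 given 100 nM siRNA, Pam3CSK4-primed 5 hours, then LipidA-transfected 24 hour.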
A general note: In TR-FRET formats the signal depends on donor and acceptor labels being close together.
For GGAUUUCAAACACGUCUUUTT against Asic5, the z-score is 0.222 (inactive).
To GGAAGGUUUCGCUUUGAAUTT against Tarm1 belongs -0.469 (inactive); to GGAUUUGUGUCCAUCGUGCTT against Olfr66, 0.00905 (inactive).
On to CGUGGCUAGGUUAUUUAAATT against Htr1d, for which the z-score is 1.01 (inactive).
To GCAGGUUAGAGUCACUUGUTT against Trim67 belongs 0.143 (inactive).
To GGAAAGACAAAAUCUAUGATT against Peg3 belongs -0.777 (inactive); to CGAAAUCAGAACCUGGGAATT against Hacd3, 2.73 (active); to GCUGAACCAAACCCAAAUGTT against Snph, 0.00664 (inactive).
The figure for GGUAGAGAGACUGUAAUUATT against Ppp2r1b is -0.598 (inactive).
With GCAGGUUUGAUAUAAAAUCTT against Uba2, the z-score was 0.162 (inactive).
To GGUGUUAACAAAAUGUACCTT against Phyh belongs 2.54 (active).
The figure for CGGAAAUGUAAGUACUUUATT against Taf13 is 2.25 (active).
In the case of GGUCAAUAUUGGCUUAUGUTT against Tmem42, the z-score was -1.43 (inactive).
To GGUGUGUUAAUUUCUAGAUTT against Frs2 belongs 0.945 (inactive); to GGCCUGUGGUUAUGCUGUGTT against Cyp2b10, -0.716 (inactive); to CGGGAUGACUACAAUCUGGTT against Ssbp3, -2.17 (active).
GGAGAAGGUGACUUAAUAGTT against 9430077A04Rik: the z-score is 0.76 (inactive).
On to GGACUUCUACCCAGCGAUATT against P3h4, for which the z-score was -0.536 (inactive).
The figure for GGCAUCACUGAUGAAUGAATT against Pacsin2 is -0.585 (inactive); for GGCAAAGUUUGGGAUUACATT against Ntng1 it is 1.17 (inactive).
To GCGUGCUGUGUAAGAGUGUTT against Gja4 belongs -2.5 (active).
The figure for CGUGAACUUUCAGAGCAGGTT against Rrp36 is 0.124 (inactive).
Take GAAGUCCUGGGACUUUAUGTT against Nudt14: the z-score is 0.208 (inactive).
The figure for GGUGUGCCUAUGUUAUAGUTT against Slc13a5 is -0.982 (inactive).
Regarding GCAAGAGACCAUGAGAAAUTT against Ccdc18, the z-score was -0.149 (inactive).
To GAAGUGAUGCUGCUAGUAGTT against A030005L19Rik belongs -2 (inactive); to CCUUGAGUACUUAUUGCGUTT against Chac1, 0.934 (inactive).
To GGACUUGAUUGAAGUCAUATT against Tmem132d belongs 0.242 (inactive); to GCUAAUUCCCUGGCCUCAATT against Tro, -0.627 (inactive).
To GCAUGAGUAUUCCAAGGAGTT against Arhgef7 belongs -2.36 (active); to CGUAUUAUCUGAGUGAACATT against Fth1, -0.974 (inactive).
GGUCAACAGUUACAUCGAGTT against Vps33a: the z-score was 0.273 (inactive).
As to CCAUAUUGGCAAUCUCUAGTT against Khdc1a, the z-score was 2.15 (active).
The figure for GGAAGAGAAGAAGGAACUUTT against Ada is -1.51 (inactive).
To GGUAGAAGAAUUGUUUGUGTT against Tcp11l1 belongs 0.967 (inactive); to GCCAUUAAAGGUAACACUGTT against Tmbim7, 0.0423 (inactive).
The figure for GGAGUUGUUGUGCUUUUAATT against Tmem45a is 3.02 (active); for GGUUCAAUUCACAGAGCGCTT against Mrpl21 it is 1.37 (inactive); for GGCCUGUUUUUGCAUUUUATT against 9030612E09Rik it is -0.0316 (inactive).
As to GGGAAUUUGGUAUCAAUUUTT against Epgn, the z-score was 1.7 (inactive).
To GCUUCUAGCCUGUAUUGCCTT against Rps8 belongs 0.31 (inactive); to GGAAUGGUAAUGCUAUUGGTT against Tmem39a, 0.169 (inactive); to CGGUUCUGGUGCAUUCACATT against Olfr242, -2.06 (active).
The figure for GGCCUCGUCAUUUUACAGGTT against Mcee is 0.098 (inactive).
To CGCAUAUCUAGAAUGGUUATT against 2810021J22Rik belongs 1.74 (inactive).
Consider GGCUAAAGGCCUUCUUUUUTT against Reep3, for which the z-score was 0.622 (inactive).
As for GGUUUGGAUGUGAAACAAGTT against Myot, the z-score is -0.861 (inactive).
As to CCUGUAAGAACCUUGCCUATT against Sytl3, the z-score is 0.733 (inactive).
The figure for CAAAAAUAUCUACAGAGUCTT against Olfr494 is 0.207 (inactive); for GGUGCUAGUGUAUGAAUUATT against Nsun5 it is 2.39 (active); for CCAGAAGCCAUUAACUAUGTT against Lck it is -0.479 (inactive).
To GGACGGUCCUCUUAAAAGATT against Chat belongs -0.394 (inactive).
To GGGAUCAGAGAUAUAGCCATT against Vmn1r192 belongs -1.74 (inactive); to GCAAGUCCUACAAUACAACTT against Tk1, 5.5 (active); to GCAUAAGCUACUGCUGACATT against Pcdha6, -0.782 (inactive).
GGCUUUUAGCUACCUUGUGTT against AW209491: the z-score is -0.704 (inactive).
To GGUGGAGUCUGAACUUAAUTT against Nfatc4 belongs -0.0623 (inactive); to GCUCUCACCAUCAGAGAAATT against Trpc4, -0.12 (inactive).
To CCUUUUACACUCUAGUAUGTT against Ptger4 belongs -0.349 (inactive); to GUACCAGAAGUGAGUUCAGTT against Leap2, -2.97 (active).
In the case of GGAUUGCCCUGUGGACAAGTT against Nr4a1, the z-score was 0.963 (inactive).
The figure for CCUCAGCAAAUAUAUGGCATT against Ccdc7b is 0.0117 (inactive).
The figure for GCCUACGUUACCUUGAUCCTT against Slc16a12 is 0.0774 (inactive); for GGCAAAACAAAGAAUGAAATT against Prss40 it is -0.38 (inactive); for ACUGUAUGAAGAGGAAACATT against Krt87 it is -2.14 (active).
The figure for GGUCUCUCGGACUUUUUCCTT against Adipor1 is -0.765 (inactive).
On to CGCGAGGAAGUCGAGGUAUTT against Pax2, for which the z-score was 1.17 (inactive).
To GGCAUAUGAUGAUAAGUAATT against P2ry14 belongs 0.691 (inactive).
The figure for GGAGAUCCGUUCAAGGGUUTT against Olfr557 is 0.73 (inactive).
On to GGACUGGUUCUUCAGAUCCTT against Depp1, for which the z-score is 3.31 (active).
To GGACUUCUUAAUGUUUUACTT against Phf11a belongs 0.398 (inactive); to GGAUUUAUUUAUGUCUUCCTT against Slc17a1, 0.0643 (inactive); to GGCAGAACACCUUCUUAGUTT against Dars2, -0.425 (inactive).
The figure for GGCUAUGGGAAUCAUGAAUTT against H2bc18 is -2.84 (active); for GGAAAAACAGCUUAACACUTT against Pate4 it is 0.66 (inactive); for GGUAAAGCAAGAGAGUAUUTT against Hccs it is -0.629 (inactive).
To CCACAGAUUACAUUUAUCCTT against Sephs1 belongs -1.19 (inactive).
Turning to GCAACUCAACCUCAACCAUTT against Lrrc8e, the z-score is -0.597 (inactive).
Take GGAGAAGAUGUGGAGACAUTT against Edf1: the z-score was -1.3 (inactive).
With GGAAAAGAUGCCUGUAUUUTT against Sgcd, the z-score was -0.422 (inactive).
Take CCAACAGCAACGAUGACAATT against Thoc5: the z-score was -2.94 (active).
To GGAACCAUGGACCUUAAUUTT against Rbm4 belongs 0.291 (inactive); to GCACCAGCUCUAAUUCAGATT against Herpud2, 1.48 (inactive).
The figure for GGAAUCAAAGAUGGAGAGGTT against Galnt3 is -0.409 (inactive); for GGAUGAGUUAAGUUUCUCATT against Sh3d19 it is -1.57 (inactive).
To “GGCCAAGAUUAGAUUGCUUTT against Senp2” belongs 2.57 (active).
As for GGAAGGACAAUCAGUUCCUTT against Thsd7b, the z-score was 0.999 (inactive).
To GGUGACAAAGGUGUUAGAATT against Itpkc belongs -0.252 (inactive); to GGUCUGAUACCUCAUUCCATT against Il22ra2, -1.21 (inactive).
The figure for GGGUUUCUUCCCUGAGCUATT against Nxf7 is -1.97 (inactive); for GGUGCUUAUAUUGCUUCCCTT against Psmb5 it is -0.147 (inactive).
To GGCUUGAAGUUCAUUUAUUTT against Nkiras2 belongs -1.03 (inactive); to GGUCCUAUUUCGGAGCUUUTT against Tnfsf14, 0.365 (inactive).
As for GGUGCUAGUGGUGACCAUGTT against Pign, the z-score is 2.2 (active).
Take GGACUCUUUUUGUUCUUUGTT against Vgll2: the z-score was -1.22 (inactive).
Turning to GGGAAGCACAAGGUUUAGUTT against Brca1, the z-score was 0.531 (inactive).
The figure for CCAAGCCAAGCAAUCUUGATT against Chat is -0.247 (inactive); for GGAAGUGGAACAGGACGUATT against Caps2 it is -1.17 (inactive).
To GGUCCAAAAGUUGUUUCAATT against Oga belongs 3.12 (active); to GCAUUUUAGACUCAGAAUCTT against Car3, -0.047 (inactive); to CGAUAAUGAAAGUGACCAUTT against Uri1, -0.0814 (inactive).
CCGAAUUCCAACCUAGAGCTT against Yipf5: the z-score was -1.38 (inactive).
The figure for “GCGACGGAAGUCUUUAUUATT against Nostrin” is -0.163 (inactive); for GCGUAUUCAGCUGGGAUAGTT against Marveld2 it is -2.42 (active).
To GCGAUUCGUCUUCGAGUUCTT against Fam161a belongs 0.483 (inactive); to GGCCAGAAAGGCAGCAAAGTT against Msgn1, -1.03 (inactive); to GGUCGAAGUAUUGGAAAAUTT against Hesx1, -1.71 (inactive).
On to CCUGGCACUCAUAGUAUACTT against Tm6sf2, for which the z-score was -2.33 (active).
